In the library only some 4.2% were active in any assay of this set; here they are far more common.
ssDAF-12 act: S. stercoralis DAF-12 nuclear receptor activators, primary screen, cell-based, luminescence, HEK293, GRIP1 co-expression, lit1-tk-luc. activation, % at 6.8 µM. HEK293 ssDAF-12/GRIP1 lit1-tk-luc reporter; % of 3 µM dafachronic acid response. hit rate 1% among 370,000;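 active means activation above the mean over all tested compounds plus 3 SD, cut at about 0.9% in these data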;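 further: 0% = DMSO-only wells and 100% = 3 µM delta7-dafachronic acid wells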
Wnt bcat act: Wnt/beta-catenin pathway activators, primary screen, cell-based, plate reader, single point | Wnt/beta-catenin reporter cell assay, activator | activation, % at 9.35 µM | hit rate 1.2% among 300,000 | AID 743398, 2014; in the data active means activation above about 30%, passing the limit was not always enough; inconclusive means no clear call, values can overlap the other calls;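 further: 0% = neutral control wells and 100% = positive control wells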
hcDAF12 agonist: H. contortus DAF-12 nuclear receptor activators, primary screen, cell-based, luminescence, HEK293, lit1-tk-luc reporter | hit rate 1.4% among 370,000 | HEK293 hcDAF-12 lit1-tk-luc reporter; 0% DMSO, 100% Δ7-dafachronic acid | AID 652067, 2013 | activation, % at 6.8 µM;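 active means activation above the mean of all tested compounds plus 3 SD, cut at about 5.5% in these data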;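 further: 100% = response to 3 µM Δ7-dafachronic acid high control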
hgDAF12 agonist: H. glycines DAF-12 receptor agonists, primary screen, cell-based, luminescence, HEK293, GAL4 fusion, UAS-luciferase | Nuclear hormone receptor DAF-12 (Heterodera glycines), GAL4 fusion | activation, % at 6.8 µM | hit rate 1.8% among 370,000 | HEK293 GAL4-hgDAF12 UAS-luciferase reporter, agonist luminescence; normalized to butyrate control;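 active means activation above a cutoff set at the mean of all screened compounds plus 3 SD, cut at about 10% in these data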;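 further: 0% = DMSO wells and 100% = sodium butyrate wells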
esBAF inh: Bmi1 luciferase reporter increase in mESCs, primary screen, esBAF inhibitor project, mouse ES cells, Bmi1 luciferase knock-in, single point; 24 h; 100% = twice the neutral-well signal; AID 602393, 2012; reporter increase, % at 12.5 µM; hit rate 2% among 350,000; in the data active means activation above about 40%; inconclusive means no clear call, values can overlap the other calls;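 further: 0% = median of the plate's neutral control wells and 100% = double that signal; a rise in the Bmi1 reporter signal indicates esBAF inhibition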
DAX1 inh: DAX1 (NR0B1) inhibitors on StAR promoter, primary screen, cell-based, luminescence, SF-1 (NR5A1), full-length DAX-1; HEK293T StAR-luciferase reporter, SF-1/DAX-1 repression relief; hit rate 1.1% among 370,000; inhibition, % at 6.8 µM;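 active means inhibition above the mean over all tested compounds plus 3 SD, cut at about 3.6% in these data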;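 further: 0% = DAX-1 cells with DMSO and 100% = cells lacking DAX-1 with DMSO; higher inhibition means more luminescence from relief of DAX-1 repression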
LXR ag: LXR agonists, Gal4 luciferase reporter, confirmation, counter-screen for hcDAF-12 agonist project, cell-based, luminescence, HEK293, H. contortus campaign; shares compounds with hcDAF12 agonist; 3,400 tested, under 10 active; HEK293 Gal4-LXR tk-luc reporter, 24 h; normalized: DMSO 0%, positive control 100%; activation, % at 6.8 µM;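 active means mean percent activation of the reporter above a cutoff set as the average over tested compounds plus their standard deviation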
Target sequence (P55055 whole entry, looked up, the tested form may be a part): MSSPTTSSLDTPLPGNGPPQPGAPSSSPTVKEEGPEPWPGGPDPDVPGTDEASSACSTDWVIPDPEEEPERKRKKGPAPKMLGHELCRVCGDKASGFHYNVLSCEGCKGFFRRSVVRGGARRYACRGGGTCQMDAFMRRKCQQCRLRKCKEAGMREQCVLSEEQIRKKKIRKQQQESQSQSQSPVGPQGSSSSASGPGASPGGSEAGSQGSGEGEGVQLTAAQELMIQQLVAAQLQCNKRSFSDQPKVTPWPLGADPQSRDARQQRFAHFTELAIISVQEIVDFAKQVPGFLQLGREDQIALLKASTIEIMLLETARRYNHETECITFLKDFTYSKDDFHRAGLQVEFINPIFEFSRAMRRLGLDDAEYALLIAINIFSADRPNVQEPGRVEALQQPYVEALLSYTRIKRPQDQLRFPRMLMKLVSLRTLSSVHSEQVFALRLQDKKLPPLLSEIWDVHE
hcDAF12 ag: H. contortus DAF-12 receptor agonists, confirmation, cell-based, luminescence, HEK293, lit1-tk-luc, triplicate; shares compounds with hcDAF12 agonist; HEK293 hcDAF-12 lit1-tk-luc reporter; % of Δ7-dafachronic acid response; activation, % at 6.8 µM; hit rate 61% among 3,400; AID 743032, 2013;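 active means mean activation across triplicate tests above the threshold derived from the earlier primary screen, cut at about 5.5% in these data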;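 further: 0% = DMSO only wells and 100% = 3 µM Δ7-dafachronic acid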
hgDAF12 ag: H. glycines DAF-12 receptor agonists, confirmation, cell-based, luminescence, HEK293, GAL4-LBD fusion | hit rate 80% among 3,300 | HEK293 GAL4-hgDAF12 luciferase reporter, agonist mode; percent of butyrate response | shares compounds with hgDAF12 agonist | activation, % at 6.8 µM | AID 743050, 2013;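 active means mean activation over triplicate wells above the hit cutoff derived from the earlier primary screen, cut at about 11% in these data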;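 further: 0% = DMSO low control and 100% = 2 mM sodium butyrate high control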
LXR ag 2: LXR agonists, Gal4 luciferase reporter, confirmation, counter-screen for hgDAF-12 agonist project, cell-based, luminescence, HEK293, H. glycines campaign | 3,300 tested, under 10 active | 24 h | AID 743051, 2013 | activation, % at 6.8 µM | shares compounds with hgDAF12 agonist;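 active means mean activation of the triplicate above a set limit carried over from the primary screen, none filed active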
Active calls of the source: *; ? = inconclusive; · = no result shown.

SMILES	ssDAF-12 act	Wnt bcat act	hcDAF12 agonist	hgDAF12 agonist	esBAF inh	DAX1 inh	LXR ag	hcDAF12 ag	hgDAF12 ag	LXR ag 2
CCCCCCCOc1ccc(-c2ccc(C#N)cn2)cc1	0	-1	1	2	·	0	·	·	·	·
CCOC(=O)C1(Cc2cccc(Cl)c2)CCCN(C(=O)c2c(CC)noc2C)C1 (stereo unspecified)	-1	4	1	4	20	0	·	·	·	·
S=C(c1ccccc1)N1CCSCC1	-1	4	1	-1	-1	0	·	·	·	·
O=C(Nc1nccs1)c1ccc2ccccc2c1	2.2*	22	17*	21*	7	3	2	14*	26*	1
COC(=O)c1ccc(N=NNc2cccc(Br)c2)cc1	0	15	7.9*	15*	·	3	1	7.1*	16*	0
C[C@@H]1CCCCO[C@@H](CN(C)C(=O)Nc2cccc3ccccc23)[C@H](C)CN([C@H](C)CO)C(=O)c2cc(NC(=O)CCC(F)(F)F)ccc2O1	·	·	·	·	6	·	·	·	·	·
C[C@@H]1CN([C@H](C)CO)C(=O)c2cccc(NC(=O)c3cnccn3)c2O[C@H]1CN(C)S(=O)(=O)c1ccccc1	·	·	·	·	1	·	·	·	·	·
O=C1c2ccccc2S(=O)(=O)N1CC1CC(c2ccccc2)=NO1 (stereo unspecified)	-1	·	2	8	?	2	·	·	·	·
CCC1(C)Nc2ccccc2C(=O)N1O (stereo unspecified)	-1	·	0	0	6	0	·	·	·	·
C[C@H](CO)N1C[C@H](C)[C@@H](CN(C)C(=O)c2ccc(F)cc2)Oc2ncc(-c3ccncc3)cc2C1=O	·	·	·	·	0	·	·	·	·	·
Cc1ccc(-c2csc(NC(=O)/C=C/c3ccco3)c2C(=O)O)cc1	0	·	11*	14*	18	3	1	6.0*	11*	1
Cc1ccccc1-c1noc(-c2ccc(O)cc2)n1	1	28	6.9*	18*	38	3	1	4	16*	1
CO[C@H]1CN(C)C(=O)c2cc(NC(C)=O)ccc2OC[C@H](C)N(Cc2cccc(F)c2)C[C@H]1C	·	·	·	·	-15	·	·	·	·	·
COc1ccccc1NC(=O)C1Cc2ccccc2CN1C(=O)c1ccco1 (stereo unspecified)	0	0	5	3	12	-1	·	·	·	·
COc1cc([N+](=O)[O-])ccc1N/C=C/C(=O)c1cccs1	2.3*	·	17*	17*	-29	3	1	16*	·	·
COc1cccc(OCc2cc(C(=O)NCCc3cccc(C)n3)no2)c1	-1	1	-1	-1	5	0	·	·	·	·
Cc1ccc(C=NNc2ccc([N+](=O)[O-])cn2)cc1	0	6	7.4*	18*	·	2	1	3	13*	1
O=C(Nc1nc2c(s1)CCCC2)c1ccc(Br)o1	1.3*	·	13*	16*	-14	2	2	10*	18*	1
O=C(c1cc(-c2ccc(Cl)cc2Cl)on1)N1CCCCCC1	0	33*	8.8*	16*	-8	3	2	8.3*	18*	1
Cc1nn(-c2ccccc2)c(N)c1N=O	-1	2	2	3	·	0	·	·	·	·
Brc1ccccc1/C=N/Nc1ccc2ccccc2n1	2.5*	17	11*	25*	·	3	2	13*	22*	1
Cc1cccc(/C(N)=N/OC(=O)c2cccs2)c1	1.8*	58*	7.9*	15*	-39	3	1	5.7*	17*	1
O=c1c2ccccc2oc2cc(NCCCn3ccnc3)ccc12	1.2*	11	7.2*	14*	3	3.7*	1	5	17*	1
CCC(=O)N1C[C@H](C)[C@H](OC)CN(C)C(=O)c2cc(NC(=O)c3ccccc3)ccc2OC[C@@H]1C	·	·	·	·	-2	·	·	·	·	·
COc1ccc(C(=O)NNC(=S)NC(=O)c2cccs2)cc1	-1	-6	1	1	·	-1	·	·	·	·
SMILES	ssDAF-12 act	Wnt bcat act	hcDAF12 agonist	hgDAF12 agonist	esBAF inh	DAX1 inh	LXR ag	hcDAF12 ag	hgDAF12 ag	LXR ag 2
CN1c2ccc(-c3ccccc3)cc2[C@H]2[C@H](CCN2C(=O)Cc2ccccn2)[C@@H]1CO	·	·	·	·	16	·	·	·	·	·
CCOc1cccc(NC(=O)/C(C#N)=C\c2cn(CC(=O)O)c3ccccc23)c1	0	-1	6.7*	-1	1	0	0	4	·	·
O=C(NOC(=O)c1cc(Br)ccc1Cl)c1cccs1	-1	2	-2	3	-6	0	·	·	·	·
O=C(Nc1ccc(-c2nc3cccnc3s2)cc1)c1cccnc1Cl	0	38*	7.9*	23*	-7	3.7*	2	5.6*	24*	1
Cc1ccc(Cc2cnc(NC(=O)c3cccs3)s2)cc1	1.5*	·	10*	15*	72*	3.8*	2	7.3*	18*	1
CO[C@@H]1CN(C)C(=O)c2cc(NC(=O)C3CC3)ccc2OC[C@@H](C)NC[C@@H]1C	·	·	·	·	2	·	·	·	·	·
COc1ccc(S(=O)(=O)N(C)C[C@H]2Oc3ccc(NC(=O)Cn4cnnn4)cc3C(=O)N([C@@H](C)CO)C[C@@H]2C)cc1	·	·	·	·	-2	·	·	·	·	·
CN(C)S(=O)(=O)c1cccc(C(=O)N2CCN(Cc3ccccc3)CC2)c1	-1	-4	-2	0	-5	-1	·	·	·	·
O=C(N[C@H]1CC[C@H](CCNS(=O)(=O)c2ccc(F)cc2)O[C@H]1CO)c1cnccn1	·	·	·	·	1	·	·	·	·	·
O=C(O)CSc1cnc2ccccc2n1	0	·	2	0	7	0	·	·	·	·
